High-throughput results (PubChem BioAssay)
Rows were chosen to be rich in hits. Some 3.8% of all compounds tested hit in one or more screens of this group.
697 NFkB inh = inhibitors of the PMA/ionomycin-induced NF-kB reporter in 697 B cells; 697 B-cell NF-kB luciferase reporter, 16 h; inhibition, % at 4 µM; 0.33% of 330,000 active; in the data active = inhibition above about 35%
Mdm2-MdmX inh = inhibitors of human Mdm2/MdmX interaction | O15151+Q00987 | 3% of 330,000 active | AID 485346 | SaOS-2 split-luciferase Mdm2/MdmX complementation, luminescence | inhibition, % at 8 µM;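 active = inhibition of at least 50% at 8 µM in the primary screen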
Target sequence (O15151 whole entry, looked up): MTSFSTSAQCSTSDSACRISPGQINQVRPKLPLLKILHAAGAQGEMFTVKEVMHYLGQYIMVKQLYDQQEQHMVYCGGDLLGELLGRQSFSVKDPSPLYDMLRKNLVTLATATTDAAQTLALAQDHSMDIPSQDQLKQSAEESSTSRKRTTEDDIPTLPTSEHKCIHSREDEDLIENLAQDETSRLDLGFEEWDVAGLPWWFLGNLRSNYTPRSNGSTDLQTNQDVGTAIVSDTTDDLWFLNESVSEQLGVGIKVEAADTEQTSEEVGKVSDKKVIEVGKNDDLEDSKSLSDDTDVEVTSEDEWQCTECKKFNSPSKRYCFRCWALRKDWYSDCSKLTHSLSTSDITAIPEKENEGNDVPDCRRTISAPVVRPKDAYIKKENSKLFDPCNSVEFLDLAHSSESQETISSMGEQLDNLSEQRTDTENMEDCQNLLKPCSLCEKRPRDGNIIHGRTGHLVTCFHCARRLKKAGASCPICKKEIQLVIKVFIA
Target sequence (Q00987 whole entry, looked up): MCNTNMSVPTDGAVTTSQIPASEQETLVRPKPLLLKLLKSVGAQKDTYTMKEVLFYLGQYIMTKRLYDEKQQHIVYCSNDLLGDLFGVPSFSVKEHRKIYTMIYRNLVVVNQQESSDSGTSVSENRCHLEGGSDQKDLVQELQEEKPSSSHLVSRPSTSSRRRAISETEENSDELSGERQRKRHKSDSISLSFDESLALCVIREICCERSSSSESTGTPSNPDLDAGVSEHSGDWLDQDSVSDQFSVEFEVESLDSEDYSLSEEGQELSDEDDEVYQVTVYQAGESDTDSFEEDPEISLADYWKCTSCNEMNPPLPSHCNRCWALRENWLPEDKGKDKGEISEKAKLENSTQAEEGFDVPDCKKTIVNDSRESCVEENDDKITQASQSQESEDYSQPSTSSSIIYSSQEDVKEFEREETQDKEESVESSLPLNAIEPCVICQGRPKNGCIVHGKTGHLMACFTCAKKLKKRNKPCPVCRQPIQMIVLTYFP
Shn3 inh set2 = Schnurri-3 reporter inhibition in Clone20 osteoblasts; 0.52% of 360,000 active; Clone20 osteoblast Shn3 3'UTR firefly luciferase, 24 h; inhibition, % at 12.5 µM;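 active = mean inhibition of at least 75% with every replicate also reaching 75%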
Jurkat NFkB inh = inhibitors of the PMA/ionomycin-induced NF-kB reporter in Jurkat cells | inhibition, % at 4 µM | PMA/ionomycin-induced NF-kB luciferase reporter, luminescence | 0.53% of 330,000 active; in the data active = inhibition above about 50%
Gli-Sufu antag = blocks Gli-Sufu signaling in a luciferase reporter; Sufu-KO-LIGHT fibroblasts, Gli luciferase reporter luminescence; inhibition, % at 5 µM; 0.74% of 340,000 active; AID 588413;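 active = inhibition above about 55%, limit read from the data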
Mdm2 MdmX conf = human Mdm2/MdmX binding inhibition, confirmed; shares compounds with Mdm2-MdmX inh; AID 489028; inhibition, % at 8 µM; 55% of 10,000 active; luminescent assay; in the data active = inhibition above about 40%
Full FLuc ctr = inhibits full-length luciferase, flagging false Mdm2/MdmX hits | inhibition, % at 8 µM | shares compounds with Mdm2-MdmX inh | AID 504607 | 77% of 6,200 active | SaOS-2 full-length luciferase counterscreen, luminescence;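 active = mean inhibition at 8 µM reaching about 37%, which flags the compound as non-specific, limit read from the data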;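 note: p53-null SaOS-2 cells with luciferase driven by a doxycycline-inducible promoter; compound on cells about two nights before reading with doxycycline added after day one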
A number is an active result; - = inactive; . = not tested or not shown.

SMILES	697 NFkB inh	Mdm2-MdmX inh	Shn3 inh set2	Jurkat NFkB inh	Gli-Sufu antag	Mdm2 MdmX conf	Full FLuc ctr
Cc1ccc(/C=N/Nc2nncc(-c3ccccc3)n2)o1	-	-	-	-	-	.	.
COc1ccc(OC)c(C(=O)/C=C/c2ccccc2C(F)(F)F)c1	-	89	-	-	-	65	-
CCCCNc1ccc(C(CC(N)=O)NC(=O)Cc2ccc(Br)cc2)cc1[N+](=O)[O-] (stereo not given)	-	87	-	-	-	60	53
CCn1c(SCC(=O)Nc2ccc(F)cc2)nnc1C1CC1	-	-	-	-	-	.	.
Clc1ccc(-c2ccc(/C=N/Nc3nncc(-c4ccccc4)n3)o2)cc1	-	50	-	-	-	-	.
Cc1ccc(-c2cc(C(=O)N/N=C/c3ccc([N+](=O)[O-])o3)c3ccccc3n2)o1	-	-	-	-	-	.	.
COc1cccc(/C=N\NC(=O)Cn2nnc3ccccc32)c1O	-	-	-	-	-	.	.
COc1ccc(OCC(=O)N(Cc2ccc(C)o2)C2CCS(=O)(=O)C2)cc1 (stereo not given)	-	-	-	-	-	.	.
O=C(NCc1csc2ccccc12)Nc1cc(Cl)cc(Cl)c1	-	69	-	-	-	-	.
COc1ccccc1NC(=O)C(C)N(C)Cc1ccc(Cl)s1 (stereo not given)	-	-	-	-	-	.	.
O=C1/C(=C/c2cccc(Cl)c2)SC(=S)N1CCC(=O)N1CCCCC1CCO (stereo not given)	-	63.2	-	-	-	40.6	39.1
NC1=NC[C@H](Cc2ccc(O)cc2)N1CCc1cc(C(F)(F)F)cc(C(F)(F)F)c1	-	-	-	-	-	.	.
COc1ccc(NS(=O)(=O)c2cccs2)cc1S(=O)(=O)N1CCOCC1	-	-	-	-	-	.	.
COc1cccc(C(O)c2nc(/C=C/c3ccc(C(F)(F)F)cc3)cs2)c1 (stereo not given)	.	.	-	.	.	.	.
CCOC(=O)C1(CCOc2ccccc2)CCN(Cc2ccc(OC)c(O)c2)CC1	-	-	-	-	-	.	.
O=C(Nc1ccc2c(c1)OCO2)c1cc(-c2ccc(O)cc2)on1	-	83.7	-	-	-	-	.
Cc1ccc(S(=O)(=O)C2C(=O)N(C)C3(C)CC2c2ccccc2O3)cc1C (stereo not given)	-	-	-	-	-	.	.
COc1cc(/C=C/c2ccc3cccc(O)c3n2)c(Br)cc1O	-	97.5	-	-	.	-	-
COc1ccc(C2CC(c3ccccc3C(F)(F)F)=NN2c2ccc(S(N)(=O)=O)cc2)cc1 (stereo not given)	-	67	-	.	-	62	70
CCOC(=O)C1=CCC(c2ccc(C#N)cc2)N(S(=O)(=O)c2ccc(C)cc2)C1 (stereo not given)	.	.	-	.	.	.	.
CSc1nc2nccc(/C=C\c3ccccc3)n2n1	-	75.2	-	-	-	66.2	-
CCc1cc(C)cc(OCCNC(=O)c2cncc(Br)c2)c1	-	58.5	-	-	-	-	.
CCOc1cc(C(c2c(C)[nH][nH]c2=O)c2c(C)[nH][nH]c2=O)ccc1OCc1ccc([N+](=O)[O-])cc1	-	-	-	-	-	.	.
Fc1ccc(/C=C2\CCCC3=C2Nc2ncnn2C3c2ccc(F)cc2)cc1 (stereo not given)	-	99	97	-	-	47	-
O=C(Nc1ccc(OC(F)(F)F)cc1)Nc1cccc([N+](=O)[O-])c1	-	94.7	-	-	-	90.5	-
SMILES	697 NFkB inh	Mdm2-MdmX inh	Shn3 inh set2	Jurkat NFkB inh	Gli-Sufu antag	Mdm2 MdmX conf	Full FLuc ctr
CCOC(=O)c1c(CSCc2ccccc2)oc2ccc(O)c(CN(C)C)c12	-	54.2	-	-	-	46.9	64.8
CC(=O)c1cccc(CN2CCC(C(=O)Nc3ccc(-c4cccc(C)c4)cc3)CC2)c1	-	52	-	-	-	-	.
Nc1ccccc1N=Cc1ccc(-c2cccc(Cl)c2)o1	-	-	-	-	-	.	.
COc1ccc(NC(=O)CN2C(=O)NC3(CCCCCC3)C2=O)cc1Cl	-	-	-	-	-	.	.
O=C1c2ccccc2N2C(=O)c3ccccc3C2N1Cc1ccccc1 (stereo not given)	-	-	-	-	-	.	.
O=C(NCc1nc2ccccc2[nH]1)C1=C[C@H](c2ccccc2)C[C@H](OCc2ccc(CO)cc2)O1	-	-	-	-	-	.	.
CCn1c(=O)c2cc(C(=O)NCCCOC)sc2c2ccccc21	-	64	-	-	-	49	103
CC(C)c1c(C(=O)N/N=C/c2ccsc2)nnn1-c1nonc1N	-	-	-	-	-	.	.
COc1cccc(/C=C2\SC(=O)N(CC(=O)NC3C=CS(=O)(=O)C3)C2=O)c1 (stereo not given)	-	-	-	-	-	.	.
Cc1[nH]n(C2=NCCS2)c(=O)c1N=Nc1cccc(C(F)(F)F)c1	-	56	-	-	-	56	36
Cc1cc(C)nc(NC(=O)c2c(F)c(F)c(F)c(C(=O)Nc3cc(C)cc(C)n3)c2F)c1	-	83	-	-	-	65	-
FC(F)(F)c1nnc2c(Sc3ccccn3)nc3ccccc3n12	-	-	-	-	-	.	.
Cc1ccc(S(=O)(=O)Nc2cccc3cccnc23)c([N+](=O)[O-])c1	-	100	-	-	61	75	54
CCc1sc(C(=O)Nc2nc(-c3ccccn3)cs2)cc1C	-	64.3	-	-	-	40.3	37.0
O=C(COc1ccc(Cl)cc1)NNC(=O)c1ccccn1	-	-	-	-	-	.	.
Oc1ccc(CN2CCCCC2)c2cccnc12	-	-	-	-	-	.	.
Cc1ccc2c(c1)c(N=O)c(O)n2Cc1ccc(Cl)cc1	-	60	-	-	-	-	.
Cc1cc(-c2ccc(N=Nc3c(S(=O)(=O)O)cc4cc(S(=O)(=O)O)cc(N)c4c3O)c(C)c2)ccc1N=Nc1c(S(=O)(=O)O)cc2cc(S(=O)(=O)O)cc(N)c2c1O	-	62	.	-	.	57	48
C[C@]12c3[nH]c4ccc(Cl)cc4c3CCN1C(=O)[C@@H](CC(=O)NCc1cccc(C(F)(F)F)c1)C[C@@H]2C(=O)N1CCCCC1	-	81	-	.	-	-	.
COc1ccc(-c2nn(Cc3ccccc3)cc2C(=O)N2CCN(c3ccccn3)CC2)cc1OC	-	-	-	-	-	.	.
CCOC(=O)N1CCC(NC(=O)c2ccc3c(c2)N=C(CC)c2cc(C)ccc2S3)CC1	-	61	-	-	-	69	52
Cc1cc(=O)[nH]c2sc(C(=O)N3c4ccccc4CC3C)c(N)c12 (stereo not given)	-	-	-	-	-	.	.
CN1CCN(C(=O)CCCN2C(=O)/C(=C/c3ccccc3)SC2=S)CC1	-	52.5	-	-	-	-	-
NC(=O)c1nsc(C(=O)N(CC(=O)NC2CCCC2)Cc2ccc3c(c2)OCO3)c1N	-	-	-	-	-	.	.
CCOc1ccc(-n2nnnc2-c2nc3ccccc3s2)cc1	-	74	-	-	-	49	89
O=C(N/N=C/c1cccnc1)c1cc(-c2ccc(Br)cc2)nc2ccccc12	-	51.6	-	-	-	55.9	57.7
Cc1cccc(C(=O)NNC2=C(C(=O)C(F)(F)F)CCC2)c1O	-	62	-	-	-	-	.
